Data published in PubChem BioAssay AID1159580 (chemical genetic matrix, 2015).
Several values for one entry are separate records, joined by “and”; a condition that tells them apart may be missing. Equal values may be shown once. Among all 5,500 compounds or so, about 2,000 (36%) were called active. Roughly 18% stayed inconclusive and do not appear here. Rule as the data show it: active = normalized growth mostly below about 0.91 (no sharp cut-off); inconclusive = no clear call, values can overlap the other calls; inactive = mostly above about 0.92. This is one part of the list. Where a SMILES comes first, the peptide text is derived from it. Bridges are numbered along the chain shown (N, C = ends). [ ]: non-standard residue; d: D form. The star is where a group is joined. Octanoyl(6-Me) = CCC(C)CCCCC(=O)*; Dab = NCC[CH](N)C(=O)O

Assay: chemical genetic growth profiling, strain panel (AID 1159580);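 also: tested at 20 µM; growth read once vehicle control cultures reached saturation at 30 °C; 1 = growth at the plate median or of vehicle wells; lower values mean less growth of the strain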
Conditions: S. cerevisiae deletion strains, growth OD

Measured: normalized growth

CCC(C)CCCCC(=O)NC(CCN)C(=O)NC(C(=O)NC(CCN)C(=O)NC1CCNC(=O)C(C(C)O)NC(=O)C(CCN)NC(=O)C(CCN)NC(=O)C(CC(C)C)NC(=O)C(Cc2ccccc2)NC(=O)C(CCN)NC1=O)C(C)O (configuration not stated) ({Octanoyl(6-Me)}-[Dab]T[Dab][Dab][Dab]FL[Dab][Dab]T; lactam 4-C; configuration not given here)
inactive: locus YAL013W, strain DEP1, active compounds read low 1 | locus YAL021C, strain ccr4, active compounds read low 0.95 | locus YAL026C, strain drs2, active compounds read low 0.934 | locus YAL030W, strain snc1, active compounds read low 0.99 | locus YBL061C, strain skt5, active compounds read low 0.99 | locus YBR009C, strain hhf1, active compounds read low 0.98 | locus YBR021W, strain FUR4, active compounds read low 0.996 | locus YBR023C, strain chs3, active compounds read low 0.99 | locus YBR171W, strain sec66, active compounds read low 1 | locus YBR229C, strain ROT2, active compounds read low 1 | locus YBR231C, strain swc5, active compounds read low 1 | locus YBR279W, strain paf1, active compounds read low 0.99 | locus YCL011C, strain gbp2, active compounds read low 0.995 | locus YCL016C, strain dcc1, active compounds read low 0.975 | locus YCL029C, strain bik1, active compounds read low 1.02 | locus YCL061C, strain MRC1, active compounds read low 0.959 | locus YCL069W, strain vba3, active compounds read low 0.999 | locus YCR088W, strain abp1, active compounds read low 0.997 | locus YDL005C, strain med2, active compounds read low 0.99 | locus YDL035C, strain GPR1, active compounds read low 0.973 | locus YDL040C, strain nat1, active compounds read low 1 | locus YDL074C, strain BRE1, active compounds read low 1.01 | locus YDL101C, strain DUN1, active compounds read low 1.02 | locus YDL134C, strain PPH21, active compounds read low 0.997 | locus YDL185W, strain tfp1, active compounds read low 1 | locus YDL192W, strain arf1, active compounds read low 0.991 | locus YDR001C, strain nth1, active compounds read low 1.01 | locus YDR069C, strain doa4, active compounds read low 0.989 | locus YDR101C, strain arx1, active compounds read low 1.01 | locus YDR137W, strain rgp1, active compounds read low 1.08 | locus YDR150W, strain NUM1, active compounds read low 0.995 | locus YDR159W, strain sac3, active compounds read low 0.985 | locus YDR162C, strain NBP2, active compounds read low 0.99 | locus YDR195W, strain ref2 0.953 | locus YDR297W, strain sur2, active compounds read low 0.994 | locus YDR318W, strain mcm21, active compounds read low 1.01 | locus YDR334W, strain swr1, active compounds read low 1 | locus YDR335W, strain msn5, active compounds read low 0.998 | locus YDR388W, active compounds read low 1.01 | locus YDR392W, strain spt3, active compounds read low 0.802 | locus YDR502C, strain sam2, active compounds read low 0.997 | locus YEL003W, strain gim4, active compounds read low 0.997 | locus YEL037C, strain rad23, active compounds read low 1 | locus YEL061C, strain CIN8 (second series), active compounds read low 1 | locus YEL061C, strain CIN8, active compounds read low 0.998 | locus YER015W, strain faa2, active compounds read low 0.992 | locus YER016W, strain bim1, active compounds read low 1 | locus YER110C, active compounds read low 1.02 | locus YER111C, strain swi4, active compounds read low 1 | locus YER155C, strain BEM2 (second series), active compounds read low 0.91 | locus YER155C, strain BEM2, active compounds read low 1.02 | locus YER167W, strain BCK2, active compounds read low 0.996 | locus YFR010W, strain ubp6, active compounds read low 0.999 | locus YGL078C, strain dbp3, active compounds read low 0.993 | locus YGL086W, strain mad1, active compounds read low 0.989 | locus YGL167C, strain pmr1, active compounds read low 0.978 | locus YGL173C, strain kem1, active compounds read low 0.99 | locus YGL227W, strain vid30, active compounds read low 1.01 | locus YGL240W, strain doc1, active compounds read low 0.986 | locus YGL248W, strain PDE1, active compounds read low 1.01 | locus YGL253W, strain hxk2, active compounds read low 1.01 | locus YGR078C, strain PAC10, active compounds read low 1.02 | locus YGR135W, strain pre9, active compounds read low 0.998 | locus YGR229C, strain SMI1, active compounds read low 0.976 | locus YGR252W, strain gcn5, active compounds read low 0.937 | locus YHR013C, strain ard1, active compounds read low 0.901 | locus YHR027C, strain rpn1, active compounds read low 0.989 | locus YHR030C, strain SLT2, active compounds read low 1 and 0.991 | locus YHR079C, strain IRE1 (second series), active compounds read low 1.01 | locus YHR079C, strain IRE1, active compounds read low 0.995 | locus YHR094C, strain hxt1, active compounds read low 1.01 | locus YHR129C, strain ARP1, active compounds read low 1.01 | locus YHR142W, strain chs7, active compounds read low 1.01 | locus YHR200W, strain rpn10, active compounds read low 0.996 | locus YIL066C, strain RNR3, active compounds read low 0.984 | locus YIL073C, strain SPO22, active compounds read low 1.02 | locus YIL125W, strain kgd1, active compounds read low 0.994 | locus YIR030C, strain dcg1, active compounds read low 1.01 | locus YJL092W, strain hpr5, active compounds read low 1 | locus YJL095W, strain BCK1 (second series), active compounds read low 1.01 | locus YJL095W, strain BCK1, active compounds read low 1.02 and 1 | locus YJL115W, strain asf1, active compounds read low 0.977 | locus YJL129C, strain trk1, active compounds read low 1.09 | locus YJL134W, strain LCB3, active compounds read low 1 | locus YJL154C, strain vps35, active compounds read low 1.01 | locus YJL164C, strain tpk1, active compounds read low 0.98 | locus YJL166W, strain qcr8, active compounds read low 0.981 | locus YJL168C, strain set2, active compounds read low 1.01 | locus YJL187C, strain SWE1 (second series), active compounds read low 1.02 | locus YJL187C, strain SWE1, active compounds read low 0.998 | locus YJR043C, strain POL32, active compounds read low 1.02 | locus YJR066W, strain TOR1, active compounds read low 0.97
